RECQ1 inh: blocks DNA unwinding by human RECQ1; Potency, µM (highest dose often 57.3 µM), for the others: top-dose activity, negative = inhibition, usual class: inhibitors; AID 2549; 240,000 compounds, 0.54% hits; RECQ1 DNA unwinding, red fluorescence kinetic read;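 note: plate controls were vehicle for no effect and no enzyme for full effect; nearly all actives have a fitted effect of over 30% in size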
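RECQ1T1 50 nM; forked duplex (20 bp + 30-nt ss tails) 200 nM, ATP 2 mM final; pH 8.0, 2 mM MgCl2, 2.5 ug/ml poly(dI-dC); 15 min compound preincubation; discontinuous kinetic read over 2 h at RT.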
APEX1 inh: inhibitors of human APE1 endonuclease | P27695 | recombinant APE1, TAMRA/BHQ-2 abasic DNA cleavage fluorescence | Potency, µM (series often up to 65.8 µM), for inactives: top-dose activity change, negative = inhibition, most hits filed as inhibitors | 350,000 compounds, 0.35% hits | AID 2517;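 note: plate controls were vehicle for no effect and reference inhibitor for full effect; nearly all actives have a fitted effect of over 55% in size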
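Activity was derived from the fluorescence gain between first and third kinetic reads (60 s intervals, ex 525/em 598 nm) after 50 nM THF-abasic TAMRA/BHQ-2 duplex was added to 0.75 nM APE1 preincubated 15 min with compound.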
JMJD2E inh: inhibitors of human JMJD2E histone demethylase; AID 2147; B2RXH2; 230,000 compounds, 1.6% hits; JMJD2E catalytic domain, FDH-coupled NADH fluorescence (FDH is formaldehyde dehydrogenase); Potency, µM (top dose mostly 57.1 µM), without a hit: at the top dose activity change, negative = inhibition, actives largely listed as inhibitors; active = well fitted inhibition curve with a large enough effect, not every such curve was filed as active; inconclusive = small, poorly fitted or top-dose-only effect, or another doubt; inactive = no such curve, though single readings can be large or run the other way;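 note: 0% = wells with enzyme and -100% = buffer wells without enzyme; nearly all actives have a fitted effect of over 50% in size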
BLM helicase inh: Bloom syndrome helicase (human) inhibition | P54132 | Potency, µM (highest dose often 56.1 µM), inactives show at the highest dose activity change, negative = inhibition, hits mostly inhibitors | AID 2528 | 350,000 compounds, 0.2% hits | recombinant BLM DNA unwinding, fluorescence dequenching;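 note: plate controls were vehicle for no effect and no enzyme for full effect; nearly all actives have a fitted effect of over 35% in size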
GCN5L2 inh: blocks human GCN5L2 histone acetyltransferase; GCN5L2 HAT assay, ThioGlo1 CoA-SH fluorescence; Potency, µM (top dose mostly 58.9 µM), for the others: top-dose activity change, negative = inhibition, actives largely listed as inhibitors; 390,000 compounds, 0.21% hits
Target sequence (Q92830 whole entry, looked up): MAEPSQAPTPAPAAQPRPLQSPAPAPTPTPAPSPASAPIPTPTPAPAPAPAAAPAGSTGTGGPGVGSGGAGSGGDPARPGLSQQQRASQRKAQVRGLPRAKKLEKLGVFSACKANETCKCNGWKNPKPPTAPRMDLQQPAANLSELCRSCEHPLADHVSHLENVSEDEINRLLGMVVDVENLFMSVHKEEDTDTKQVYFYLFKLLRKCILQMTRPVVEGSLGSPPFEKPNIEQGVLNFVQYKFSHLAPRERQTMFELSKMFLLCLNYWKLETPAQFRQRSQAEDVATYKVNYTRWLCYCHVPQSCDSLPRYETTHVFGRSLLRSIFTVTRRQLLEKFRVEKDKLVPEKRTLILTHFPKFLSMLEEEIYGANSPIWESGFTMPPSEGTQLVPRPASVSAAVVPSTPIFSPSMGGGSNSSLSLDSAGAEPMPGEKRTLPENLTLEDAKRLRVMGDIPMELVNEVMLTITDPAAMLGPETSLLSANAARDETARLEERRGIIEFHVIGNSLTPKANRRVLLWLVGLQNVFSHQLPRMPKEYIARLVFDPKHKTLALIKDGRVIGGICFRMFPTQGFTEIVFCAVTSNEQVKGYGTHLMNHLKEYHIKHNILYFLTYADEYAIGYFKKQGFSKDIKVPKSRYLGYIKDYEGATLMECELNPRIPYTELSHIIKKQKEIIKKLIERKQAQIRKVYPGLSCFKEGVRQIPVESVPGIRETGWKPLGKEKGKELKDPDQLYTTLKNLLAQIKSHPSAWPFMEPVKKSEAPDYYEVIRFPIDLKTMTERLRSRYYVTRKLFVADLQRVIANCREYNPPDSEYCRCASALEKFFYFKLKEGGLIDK
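Fluorescence readout, Ex340nm/Em540nm: ThioGlo1 (50uM final) reacts with free CoA thiol released as 20nM GCN5L2 acetylates H3(1-25) peptide (75uM) using acetyl-CoA (70uM). Compound and enzyme sat 15 min beforehand; 20 min room-temperature reaction.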
TDP1 inh: blocks human tyrosyl-DNA phosphodiesterase 1 | Q9NUW8 | recombinant TDP1, AlphaScreen DNA substrate cleavage | Potency, µM (top dose mostly 130 µM), inactives show at the top dose activity change, negative = inhibition, usual class: inhibitors | 350,000 compounds, 0.28% hits; note: nearly all actives have a fitted effect of over 40% in size
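Compounds were preincubated with Tdp1 (1 nM final) for 15 min at room temperature before substrate (15 nM final) started a 5 min reaction; beads (10 ug/ml final) were then added for 10 min before AlphaScreen detection.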
Starred values were filed as active, the others as inactive; i = inactive; ? = inconclusive; . = not tested or not shown; ! = repeats disagree; [ ] = another dose, or the depositor's remark. This excerpt belongs to a sample that is enriched for hits. Unless noted, calls come from the whole dose curve; as a rule, active = well fitted curve in the direction sought with a large enough effect; inconclusive = small, poorly fitted or top-dose-only effect, or another doubt; inactive = no such curve, though single readings can be large; an effect the other way counts as inactive or inconclusive. Unless noted, % is set by controls: 0 for no effect and ±100 for the full control effect; potency is the fitted concentration of half-maximal effect.

SMILES	RECQ1 inh	APEX1 inh	JMJD2E inh	BLM helicase inh	GCN5L2 inh	TDP1 inh
COc1ccc(C[C@@](C)(N)C(=O)O)cc1OC	-4%[25.9 µM]	.	11µM*	-13%[21.4 µM]	5%[21.4 µM]	-8%[56.1 µM]
Cc1ccccc1NC(=S)Nc1cccc2cnccc12	-3%	?	-15%	-26%	-2%	-5%
N#C/C(=C\c1ccc(O)c(O)c1)C(=O)Nc1ccccc1	-11%	?	16µM*	-19%	-8%	19%[56.1 µM]
CC(C)(C)OC(=O)Cc1nnc(CNC(=O)c2ccccc2)s1	.	.	.	.	.	0%
O=C(N/N=C/c1cc2ccccc2nc1Cl)/C(=C/c1cccs1)NC(=O)c1ccccc1	25µM*	-8%	?	?	-3%	-13%
[O-]c1c[n+](-c2ccc(-[n+]3cc([O-])on3)cc2)no1	i	15%	25µM*	-19%	-3%	-3%
CSCCC(NC(=O)C1CCCC1)c1nnc2ccccn12 (stereo unspecified)	.	39%	.	-1%	2%	4%
COc1ccc(C(=O)N/N=C/c2sc3ccccc3c2O)cc1	-4%	3%	35µM*	-2%	-12%	11%
CC(=O)c1cc(O)c2ccccc2c1O	-6%	-8%	14µM*	-14%	?	10%
CCCCCCCCCCOCC(O)CN (stereo unspecified)	.	.	.	1%	-5%	6%
Cc1ccc(NS(=O)(=O)c2ccc3ccccc3c2)cc1C	.	.	.	.	.	-2%
O=c1[nH]cc(CCc2ccccc2)c2ncncc12	.	.	.	.	.	1%
O=C(Cn1c(=O)n(-c2ccc(Cl)cc2)c(=O)c2c3c(sc21)CCCCC3)Nc1cccc(Cl)c1	.	.	.	-4%	-8%	8%
COC(=O)CCCC1=CC2=C(c3ccccc3)C(=O)C(C)(OC(=O)C3CCCC3)C(=O)C2=CN1Cc1ccccc1 (stereo unspecified)	7%[11.5 µM]	2%[12.4 µM]	-15%[11.4 µM]	-12%[12.4 µM]	.	6%[12.3 µM]
CC(C)(C)n1ncc2c(=O)n(Cc3cc(C(F)(F)F)ccc3Cl)cnc21	.	1%	.	.	.	.
Cc1ccccc1CNC(=O)c1ccc2[nH]c(C)c(C)c2c1	.	.	.	-4%	15%	11%
O=C1CCc2cc(S(=O)(=O)Nc3ccc4ccccc4c3)ccc2N1	.	.	.	.	.	2%
COc1cccc(/C=N/Nc2nccnc2Cl)c1O	i	-5%	?	-6%	-7%	8%
O=C1CCC(=O)N1CO	.	.	.	3%	-6%	.
COc1ccc(Nc2nc(N)c3cc(OC)c(OC)cc3n2)cc1	.	.	.	16µM*	-9%	-2%[12.3 µM]
Cc1cc2c(s1)c1cnn(Cc3cc(C(F)(F)F)cc(Cl)c3F)c(=O)c1n2C	.	.	.	.	.	-6%
COc1ccc(C(=O)O)nc1C	-13%	-2%	14µM*	0%	-11%	4%
O=C(O)C1Cc2[nH]cnc2C(c2ccccc2O)N1 (stereo unspecified)	-2%	3%	32µM*	4%	0%	0%
O=Cc1ccc(-c2cccc(C(=O)O)c2)o1	i	-14%	?	5%	0%	45µM*
Cc1ccc(C(=O)CSc2nnc(N)s2)c(C)c1	30%	-1%	12%	0%	-6%	4%
SMILES	RECQ1 inh	APEX1 inh	JMJD2E inh	BLM helicase inh	GCN5L2 inh	TDP1 inh
CC(C)(C)n1ncc2c(=O)n(Cc3ccc(F)cc3Cl)cnc21	.	16%	.	.	.	.
Cc1ccc(NS(=O)(=O)c2cc3c(cc2-c2ccccc2)NC(=O)CO3)cc1C	.	.	.	.	.	0%
COc1ccc2c(c1)Cc1sc(NC(=O)c3ccc(Cl)cc3)nc1-2	.	.	.	-11%	-1%	2%
CCOC(=O)C1=C(c2ccccc2)N=c2s/c(=C\c3ccco3)c(=O)n2C1c1cccs1 (stereo unspecified)	?	-4%	13µM*	?	?	.
CC(C)N(C)C	0%	2%	.	.	.	10%
COc1cc(F)c(S(=O)(=O)N2CCN(S(=O)(=O)c3cccc(N)c3)CC2)c(F)c1	.	.	.	.	.	1%
O=C1C(O)=C(O)C(=O)C(O)=C1O	-17%	10µM*	13µM*	?	-3%	.
Cc1ccc(C)c(OCC(=O)Nc2cc(NC(=O)COc3cc(C)ccc3C)cc(C(=O)O)c2)c1	.	-34%	.	-20%	?	50µM*
CC(C)OC(=O)Nc1ccc2nc(-c3cscn3)[nH]c2c1	.	.	.	-1%	-14%	.
COc1ccccc1-c1cc(NCc2cnc(C)cn2)ncn1	-10%	3%	.	-3%	20µM*	.
COc1cc(CNc2ccc(N3CCCC3)cc2)ccc1OCc1ccccc1	-1%	-3%	6.3µM*	-11%	40%	4%
CO/N=C\c1ccc(C(=O)N2[C@H](c3ccc(C)cc3)[C@@H](C)CC[C@H]2C(=O)OC)cc1	i[11.5 µM]	-5%[12.4 µM]	.	0%[12.4 µM]	.	5%[21 µM]
CN(C)c1oc(-c2cccc3ccccc23)nc1C#N	.	52%	.	.	.	.
c1csc(CNc2ncnc3cc(-c4ccc5c(c4)OCO5)ccc23)c1	.	.	.	.	.	-9%
O=C(/C=C\NCC(=O)c1ccccc1)c1ccc2ccccc2c1	1%	1%	18µM*	-3%	-10%	8%
Cc1nc2c(c(=O)n1CCC1=CCCCC1)c1nc3ccccc3nc1n2/N=C/c1ccco1	28µM*	?	?	-23%	-27%	.
Cc1ccc(-n2nc(C)c3c2OC(N)=C(C#N)C3c2ccc(C)o2)cc1 (stereo unspecified)	-14%	-2%	25µM*	-8%	-1%	12%
NC(=O)C1CCN(c2nc(-c3ccccc3Cl)cs2)CC1	.	30%	.	.	.	.
CCC(C)[C@H](NC(=O)C1CCC(CNC(=O)[C@@H]2CCCN2C(=O)OC(C)(C)C)CC1)C(=O)O (stereo partly specified)	.	150µM*	.	-9%	2%	.
Cc1ccc(-c2nc(NCCCO)c3ccccc3n2)cc1	.	4%	.	-13%	-5%	3%
O=C1C2C3C=CC(C3)C2C(=O)N1c1ccncc1 (stereo unspecified)	-4%	-3%	-3%	0%	62%	-1%
Oc1ccc(Cl)cc1N=Nc1ccccc1	.	7%	.	-5%	-14%	9%
COc1ccc(CCC(=O)O)c(O)c1	i	16µM*	-18%	-7%	?	.
CC(=O)Nc1ccccc1C(F)(F)F	i	1%	0%	1%	-8%	0%
CCOC(=O)N1CCN(c2nc(-c3ccco3)cc(C(F)(F)F)n2)CC1	-7%	2%	4%	-1%	4µM*	0%

Screens deposited in PubChem BioAssay by National Center for Advancing Translational Sciences (NCATS).
